GPR151 ag = activators of human GPR151, primary screen, cell-based, PathHunter beta-arrestin, luminescence; G-protein coupled receptor 151 (Homo sapiens), Q8TDV0; PathHunter beta-arrestin GPR151 cells; activation, % at 11.2 µM; 650,000 tested, 1% active; AID 1508602, 2020; in the data active = activation above about 4.9%;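 also: 0% = median of compound wells and 100% = cells with positive control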
TEAD-YAP inh = TEAD-YAP interaction inhibition, primary screen, TEAD-YAP interaction inhibitor project, luminescence, HEK-TIYL cells. TEAD-Gal4/YAP UAS-luciferase luminescence. inhibition, % at 9.12 µM. 640,000 tested, 1.4% active. AID 1259422, 2018; in the data active = inhibition above about 32%;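 also: 0% = median of test compound wells and 100% = reference inhibitor wells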
MITF inh = MITF inhibitors, primary screen, biochemical, AlphaScreen, human; Microphthalmia-associated transcription factor (Homo sapiens), O75030; AlphaScreen MITF homodimerization, bead proximity signal; inhibition, % at 2.6 µM; 650,000 tested, 0.91% active; AID 1259374, 2018; in the data active = inhibition above about 50%;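 also: 0% = vehicle wells with protein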
FBW7 activator = FBW7 E3 ligase activators, primary screen, biochemical, AlphaScreen, human | F-box/WD repeat-containing protein 7 (Homo sapiens), Q969H0 | AlphaScreen FBW7–phospho-cyclin E peptide binding, activator screen | normalized activity (activation), % at 26.1 µM | 650,000 tested, 0.13% active; in the data active = normalized activity above about 1.9%;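 also: purified mutant Fbw7 with reduced substrate affinity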
Target sequence (Q969H0 whole entry, looked up): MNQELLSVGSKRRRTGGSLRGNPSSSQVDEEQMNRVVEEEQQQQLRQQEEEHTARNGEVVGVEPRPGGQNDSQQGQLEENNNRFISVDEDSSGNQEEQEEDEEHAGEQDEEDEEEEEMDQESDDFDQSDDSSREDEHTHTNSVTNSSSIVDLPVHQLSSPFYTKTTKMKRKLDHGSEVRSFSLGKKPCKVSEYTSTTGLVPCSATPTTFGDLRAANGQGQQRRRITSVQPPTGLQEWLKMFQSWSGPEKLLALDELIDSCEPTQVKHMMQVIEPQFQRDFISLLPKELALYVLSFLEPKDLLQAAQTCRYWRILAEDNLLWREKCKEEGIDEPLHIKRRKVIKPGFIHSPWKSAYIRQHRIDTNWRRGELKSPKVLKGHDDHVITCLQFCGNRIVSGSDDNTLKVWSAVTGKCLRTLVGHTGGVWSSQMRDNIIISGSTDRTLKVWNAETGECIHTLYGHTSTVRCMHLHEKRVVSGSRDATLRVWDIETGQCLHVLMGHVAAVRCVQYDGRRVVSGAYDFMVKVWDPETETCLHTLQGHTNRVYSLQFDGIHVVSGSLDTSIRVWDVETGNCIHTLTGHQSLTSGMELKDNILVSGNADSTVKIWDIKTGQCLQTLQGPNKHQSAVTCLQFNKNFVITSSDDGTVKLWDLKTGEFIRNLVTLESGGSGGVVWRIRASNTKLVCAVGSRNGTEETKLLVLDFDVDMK
GPR151 confirm = GPR151 activators, triplicate retest, confirmation, cell-based, PathHunter beta-arrestin, luminescence; shares compounds with GPR151 ag; activation, % at 11.2 µM; GPR151 PathHunter beta-arrestin cells, 90 min; % of EA-reagent control over plate median; 6,700 tested, under 10 active;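 active = mean percent activation across replicates above the confirmation screen cutoff of 4.91%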
GPR119 counter = GPR119 activators in beta-arrestin cells, counter-screen for GPR151 activator project, cell-based, PathHunter beta-arrestin, luminescence, triplicate | shares compounds with GPR151 ag | 90 min; 0 = compound-well median, 100 = enzyme-acceptor control | activation, % at 11.2 µM | 6,700 tested, 0.3% active | AID 1508611, 2020;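 active = mean percent activation in the counterscreen above 29.09%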;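 also: counterscreen on off-target GPR119 to flag nonselective hits from the GPR151 activator screen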
The depositor's hits bear a star; x = no result shown. An excerpt weighted towards active compounds, which were near 3.5% of everything screened.

SMILES | GPR151 ag | TEAD-YAP inh | MITF inh | FBW7 activator | GPR151 confirm | GPR119 counter
COc1ccc(Cc2nnc(Nc3ccccc3C)[nH]c2=O)cc1 | -1.3 | 6.7 | 12.2 | 0.0 | x | x
O=C(NCc1ccccc1)c1cnc2cc(-c3cn[nH]c3)ccn12 | 6.2* | -10.1 | 1.0 | -0.1 | -0.1 | 12.4
CCN1CCN(C(=O)c2cccs2)CC1 | -0.7 | -5.9 | -1.2 | 0.5 | x | x
Cc1ccc(/C=C/C(=O)NCc2ccc(S(N)(=O)=O)cc2)o1 | 6.3* | -5.6 | 5.2 | -0.6 | -0.5 | -4.5
CN(C)S(=O)(=O)N1CCC(Oc2cccc(C(=O)N3CCCCO3)c2)CC1 | -0.4 | -47.6 | 6.8 | 0.0 | x | x
COc1ccc(NC(=O)C2(N(C(=O)c3ccc(-n4cnnn4)cc3)c3ccc(OC)cc3)CCCCC2)cc1 | -1.0 | -2.4 | -7.6 | 0.2 | x | x
COc1cc2nc(NCCCOC(C)C)n3nc(-c4cccnc4)nc3c2cc1OC | 5.2* | 9.8 | 1.4 | 0.1 | -0.2 | -8.6
CC(=O)Oc1ccc(/C=C/c2ccc3cccc(OC(C)=O)c3n2)cc1[N+](=O)[O-] | -7.4 | -6.5 | 21.3 | 0.0 | x | x
COc1cc(NC(=O)C2CCN(c3ccc(Nc4cc(OC)c(OC)c(OC)c4)nn3)CC2)cc(OC)c1OC | 7.8* | -6.7 | 7.3 | -0.2 | -0.7 | -4.4
Nc1cccc(-c2cc(Nc3ccc(Oc4ccccc4)cc3)nc(N)n2)c1 | 4.9* | 52.3* | 7.2 | 0.0 | 0.6 | -6.6
N#Cc1cc2c(ccc3ccccc32)oc1=N | 6.1* | -4.3 | -9.0 | -0.1 | -1.2 | -13.1
CCn1c2cc(C)sc2c2cnn(CC(=O)NC3CC3)c(=O)c21 | -0.1 | 4.9 | 5.3 | -0.1 | x | x
O=C(NCCCc1ccccc1)C1CCN(C(=O)N2CCOc3ccccc32)CC1 | 6.1* | 0.9 | 6.7 | -0.1 | 0.9 | -7.4
CC1CCCN(C(=O)C2CCN(Cc3cccc(O)c3)CC2)C1 (configuration not stated) | -0.4 | 1.9 | 18.4 | -0.2 | x | x
CSc1ccc(CNc2ncc(-c3ccccc3)n2C)cc1 | 7.7* | -2.9 | 26.4 | -0.1 | -0.7 | -4.1
CC1=C(C(=O)OCCOc2ccccc2)C(c2ccccc2OCc2ccccc2)C2=C(CCCC2=O)N1 (configuration not stated) | 0.4 | 4.5 | 4.3 | 0.2 | x | x
O=C(CCCOc1ccccc1)Nc1ccccc1C(=O)N1CCOCC1 | 9.4* | 7.9 | 3.9 | 0.1 | 0.4 | 11.7
O=C1CCCN1CCCNc1nc(N2CCN(c3ccccn3)CC2)nc2c1ncn2CCN1CCCC1=O | -0.9 | -0.2 | 8.2 | 0.1 | x | x
CCN(CC)C(=O)Cn1cnc2sc(C(=O)Nc3cc(C)ccc3OC)c(C)c2c1=O | 4.9* | -3.4 | -2.6 | 0.1 | 1.9 | 5.1
N#Cc1sc2ncc3c(c2c1N)CCCC3 | 9.7* | -6.0 | 4.2 | 0.2 | 0.2 | 13.4
Cc1cc(NCCc2ccc(O)cc2)nc(Nc2ccc(C(F)(F)F)cc2)n1 | 0.9 | 1.2 | 8.5 | 0.1 | x | x
CC1CN(c2ccc(Br)cc2)c2nc3c(c(=O)n(CC(N)=O)c(=O)n3C)n2C1 (configuration not stated) | 10.3* | -7.1 | 0.2 | 0.0 | -1.7 | -19.3
O=C(On1c(-c2ccccc2F)nc2ccccc2c1=O)c1ccc(F)cc1 | -0.3 | 1.5 | 7.2 | -0.1 | x | x
CCOC(=O)C1CCN(S(=O)(=O)c2cc3[nH]c(=O)c(=O)[nH]c3cc2C)CC1 | 5.2* | -1.1 | -8.0 | 0.0 | 0.5 | -1.5
O=C(N[C@@H]1c2ccccc2C2(CCN(C(=O)CCN3CCCO3)CC2)[C@H]1O)c1ccccc1 | -1.4 | -10.0 | -8.1 | 0.4 | x | x
COc1cc(C(=S)N2CCCCC2)ccc1OCc1ccccc1 | 0.4 | -24.7 | -0.8 | -0.5 | x | x
CC1=C(C(=O)Nc2ccccc2)C(c2ccc(C)o2)n2c(s/c(=C/c3ccc(Cl)cc3)c2=O)=N1 (configuration not stated) | 0.6 | 1.6 | 1.9 | 0.1 | x | x
Cc1nc(C)n(-c2ccc(Nc3nccc(-c4cc(F)cc(-c5cn[nH]c5)c4)n3)cc2)n1 | 0.6 | -3.6 | 6.6 | -0.2 | x | x

Assay outcomes as filed in PubChem BioAssay.
